# Shown is part of a subset that was picked to be rich in the strongest signals.
# B1: SSR1 (Sclerotium rolfsii), A0A0M3KL30 (protein)
# chain: TYKITVRVYQTNPDAFFHPVEKTVWKYANGGTWTITDDQHVLTMGGSGTSGTLRFHADNGESFTATFGVHNYKRWCDIVTNLAADETGMVINQQYYSQKNREEARERQLSNYQVKNAKGRNFQIVYTEAEGNDLHANLIIG
# Experiments:
# Experiment in all cases: glycan array binding signal (z-score within array); higher = stronger binding
# Settings in all cases: glycan notation: IUPAC condensed, linker removed
# [1] = biological target: GlcNAc(b1-2)Man(a1-3)[GlcNAc(b1-2)Man(a1-6)]Man(b1-4)GlcNAc(b1-4)GlcNAc
# In short: (§1)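 From the Consortium for Functional Glycomics database, 3228 arrays were curated, keeping only those whose protein sequence was available. Binding is given as a within-array Z-score averaged across arrays sharing a protein sequence and across linkers. Negative Z-scores can be read as non-binding.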
# [2] = biological target: GlcNAc(b1-2)[GlcNAc(b1-4)]Man(a1-3)[GlcNAc(b1-2)Man(a1-6)]Man(b1-4)GlcNAc(b1-4)GlcNAc
# In short: as §1
# [3] = biological target: GlcNAc(b1-2)[GlcNAc(b1-6)]Man(a1-6)[GlcNAc(b1-2)Man(a1-3)]Man(b1-4)GlcNAc(b1-4)GlcNAc
# In short: as §1
# [4] = biological target: GlcNAc(b1-2)[GlcNAc(b1-6)]Man(a1-6)[GlcNAc(b1-2)Man(a1-3)]Man(b1-4)GlcNAc(b1-4)[Fuc(a1-6)]GlcNAc
# In short: as §1
# [5] = biological target: GlcNAc(b1-3)Gal(b1-4)GlcNAc(b1-2)[GlcNAc(b1-3)Gal(b1-4)GlcNAc(b1-6)]Man(a1-6)[GlcNAc(b1-3)Gal(b1-4)GlcNAc(b1-2)Man(a1-3)]Man(b1-4)GlcNAc(b1-4)GlcNAc
# In short: as §1
# [6] = biological target: GlcNAc(b1-3)Gal(b1-4)GlcNAc(b1-6)[GlcNAc(b1-3)]Gal(b1-4)GlcNAc
# In short: as §1
# GlcNAc(b1-3)GalNAc = biological target: GlcNAc(b1-3)GalNAc
# In short: as §1
# GlcNAc(b1-6)GalNAc = biological target: GlcNAc(b1-6)GalNAc
# In short: as §1
# [7] = biological target: Man(a1-2)Man(a1-3)[Man(a1-2)Man(a1-6)]Man(a1-6)[Man(a1-2)Man(a1-2)Man(a1-3)]Man(b1-4)GlcNAc(b1-4)GlcNAc
# In short: as §1
# [8] = biological target: Man(a1-2)Man(a1-6)[Man(a1-3)]Man(a1-6)[Man(a1-2)Man(a1-2)Man(a1-3)]Man
# In short: as §1
# [9] = biological target: Neu5Ac(a2-3)Gal(b1-3)GalNAc(b1-4)Gal(b1-4)Glc
# In short: as §1
# [10] = biological target: Neu5Ac(a2-3)Gal(b1-3)GlcNAc(b1-3)Gal(b1-4)GlcNAc
# In short: as §1
# [11] = biological target: Neu5Ac(a2-3)Gal(b1-3)[Fuc(a1-4)]GlcNAc
# In short: as §1
# [12] = biological target: Neu5Ac(a2-3)Gal(b1-4)GlcNAc(b1-2)Man
# In short: as §1
# [13] = biological target: Neu5Ac(a2-3)Gal(b1-4)GlcNAc(b1-3)Gal(b1-4)GlcNAc(b1-3)GalNAc
# In short: as §1
# [14] = biological target: Neu5Ac(a2-3)Gal(b1-4)GlcNAc(b1-3)Gal(b1-4)GlcNAc(b1-6)[Gal(b1-3)]GalNAc
# In short: as §1
# [15] = biological target: Neu5Ac(a2-3)Gal(b1-4)GlcNAc(b1-6)GalNAc
# In short: as §1
# [16] = biological target: Neu5Ac(a2-3)Gal(b1-4)[Fuc(a1-3)]GlcNAc(b1-2)Man
# In short: as §1
# [17] = biological target: Neu5Ac(a2-3)Gal(b1-4)[Fuc(a1-3)]GlcNAc(b1-3)Gal
# In short: as §1
# [18] = biological target: Neu5Ac(a2-3)Gal(b1-4)[Fuc(a1-3)]GlcNAc(b1-3)Gal(b1-4)GlcNAc
# In short: as §1
# [19] = biological target: Neu5Ac(a2-3)Gal6S(b1-4)[Fuc(a1-3)]GlcNAc
# In short: as §1
# [20] = biological target: Neu5Ac(a2-6)Gal(b1-4)GlcNAc(b1-2)Man(a1-3)Man(b1-4)GlcNAc(b1-4)GlcNAc
# In short: as §1
# [21] = biological target: Neu5Ac(a2-6)Gal(b1-4)GlcNAc(b1-2)Man(a1-3)[Neu5Ac(a2-3)Gal(b1-4)GlcNAc(b1-2)Man(a1-6)]Man(b1-4)GlcNAc(b1-4)GlcNAc
# In short: as §1
# [22] = biological target: Neu5Ac(a2-6)Gal(b1-4)GlcNAc(b1-3)[Neu5Ac(a2-6)Gal(b1-4)GlcNAc(b1-6)]GalNAc
# In short: as §1
# [23] = biological target: Neu5Ac9Ac(a2-3)Gal(b1-4)GlcNAc
# In short: as §1
# [24] = biological target: Neu5Gc(a2-3)Gal(b1-3)GlcNAc
# In short: as §1
# Neu5Gc(a2-3)Gal(b1-4)Glc = biological target: Neu5Gc(a2-3)Gal(b1-4)Glc
# In short: as §1
binder,measurement,setting,value
B1,glycan array binding signal (z-score),[1],5.28
same,glycan array binding signal (z-score),[2],3.04
same,glycan array binding signal (z-score),[3],3.93
same,glycan array binding signal (z-score),[4],3.66
same,glycan array binding signal (z-score),[5],1.32
same,glycan array binding signal (z-score),[6],0.953
same,glycan array binding signal (z-score),GlcNAc(b1-3)GalNAc,0.954
same,glycan array binding signal (z-score),GlcNAc(b1-6)GalNAc,1.03
same,glycan array binding signal (z-score),[7],-0.548
same,glycan array binding signal (z-score),[8],-0.348
same,glycan array binding signal (z-score),[9],-0.271
same,glycan array binding signal (z-score),[10],-0.343
same,glycan array binding signal (z-score),[11],-0.341
same,glycan array binding signal (z-score),[12],-0.313
same,glycan array binding signal (z-score),[13],0.407
same,glycan array binding signal (z-score),[14],1.06
same,glycan array binding signal (z-score),[15],-0.334
same,glycan array binding signal (z-score),[16],-0.374
same,glycan array binding signal (z-score),[17],-0.342
same,glycan array binding signal (z-score),[18],-0.324
same,glycan array binding signal (z-score),[19],-0.349
same,glycan array binding signal (z-score),[20],-0.341
same,glycan array binding signal (z-score),[21],-0.339
same,glycan array binding signal (z-score),[22],-0.297
same,glycan array binding signal (z-score),[23],-0.27
same,glycan array binding signal (z-score),[24],-0.329
same,glycan array binding signal (z-score),Neu5Gc(a2-3)Gal(b1-4)Glc,-0.278

# — the supplement of paper PMC8728848
